Where “and” joins values, the source holds several entries; their conditions need not be identical. Equal entries are not always repeated. In all, about 5,500 compounds went through this assay and about 2,000 (36%) were called active. About 18% were inconclusive and are not listed. Cut-off read from the data, not from the text of the source: active = normalized growth mostly below about 0.91 (no sharp cut-off); inconclusive = no clear call, values can overlap the other calls; inactive = mostly above about 0.92. Some of the results follow.
Experiment: chemical genetic growth profiling, strain panel (AID 1159580);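 note: tested at 20 µM; growth read once vehicle control cultures reached saturation at 30 °C; 1 = growth at the plate median or of vehicle wells; lower values mean less growth of the strain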
Settings: S. cerevisiae deletion strains, growth OD

Measured: normalized growth

CC(C)NCC(O)COc1cccc2[nH]ccc12 (centres undefined)
inactive: locus YAL013W, strain DEP1, stronger effect = lower value 1 and 0.99 | locus YAL021C, strain ccr4, stronger effect = lower value 1.01 | locus YAL026C, strain drs2, stronger effect = lower value 0.986 | locus YAL030W, strain snc1, stronger effect = lower value 0.982 | locus YAL040C, strain CLN3, stronger effect = lower value 0.983 and 0.988 | locus YBL061C, strain skt5, stronger effect = lower value 0.977 | locus YBR009C, strain hhf1, stronger effect = lower value 0.983 | locus YBR021W, strain FUR4, stronger effect = lower value 1.02 | locus YBR023C, strain chs3, stronger effect = lower value 0.979 | locus YBR171W, strain sec66, stronger effect = lower value 0.979 | locus YBR229C, strain ROT2, stronger effect = lower value 0.999 | locus YBR231C, strain swc5, stronger effect = lower value 0.986 | locus YBR279W, strain paf1, stronger effect = lower value 0.992 | locus YCL011C, strain gbp2, stronger effect = lower value 0.98 | locus YCL016C, strain dcc1, stronger effect = lower value 0.981 | locus YCL029C, strain bik1, stronger effect = lower value 0.993 | locus YCL061C, strain MRC1 (second series), stronger effect = lower value 0.998 and 0.999 | locus YCL061C, strain MRC1, stronger effect = lower value 0.984 | locus YCL069W, strain vba3, stronger effect = lower value 0.983 | locus YCR088W, strain abp1, stronger effect = lower value 0.983 | locus YDL005C, strain med2, stronger effect = lower value 0.988 | locus YDL035C, strain GPR1, stronger effect = lower value 0.993 | locus YDL040C, strain nat1, stronger effect = lower value 0.986 | locus YDL074C, strain BRE1, stronger effect = lower value 1 | locus YDL101C, strain DUN1, stronger effect = lower value 0.988 | locus YDL134C, strain PPH21, stronger effect = lower value 0.989 | locus YDL185W, strain tfp1, stronger effect = lower value 0.947 | locus YDL192W, strain arf1, stronger effect = lower value 0.974 | locus YDR001C, strain nth1, stronger effect = lower value 0.974 | locus YDR069C, strain doa4, stronger effect = lower value 0.976 | locus YDR101C, strain arx1, stronger effect = lower value 0.983 | locus YDR137W, strain rgp1, stronger effect = lower value 0.975 | locus YDR150W, strain NUM1, stronger effect = lower value 1 and 0.997 | locus YDR159W, strain sac3, stronger effect = lower value 0.955 | locus YDR162C, strain NBP2, stronger effect = lower value 0.995 | locus YDR195W, strain ref2 0.927 | locus YDR297W, strain sur2, stronger effect = lower value 0.988 | locus YDR318W, strain mcm21, stronger effect = lower value 0.977 | locus YDR334W, strain swr1, stronger effect = lower value 0.978 | locus YDR335W, strain msn5, stronger effect = lower value 0.983 | locus YDR363W, strain ESC2, stronger effect = lower value 0.991 and 0.993 | locus YDR388W, stronger effect = lower value 0.979 | locus YDR392W, strain spt3, stronger effect = lower value 0.902 | locus YDR502C, strain sam2, stronger effect = lower value 0.986 | locus YEL003W, strain gim4, stronger effect = lower value 0.988 | locus YEL037C, strain rad23, stronger effect = lower value 1.01 | locus YEL061C, strain CIN8 (second series), stronger effect = lower value 0.972 | locus YEL061C, strain CIN8, stronger effect = lower value 0.997 | locus YER002W, strain NOP16, stronger effect = lower value 0.987 and 1.02 | locus YER015W, strain faa2, stronger effect = lower value 0.989 | locus YER016W, strain bim1, stronger effect = lower value 0.979 | locus YER110C, stronger effect = lower value 0.978 | locus YER111C, strain swi4, stronger effect = lower value 0.983 | locus YER155C, strain BEM2 (second series), stronger effect = lower value 0.97 | locus YER155C, strain BEM2, stronger effect = lower value 0.994 | locus YER167W, strain BCK2, stronger effect = lower value 0.991 | locus YFR010W, strain ubp6, stronger effect = lower value 0.961 | locus YGL078C, strain dbp3, stronger effect = lower value 0.99 | locus YGL086W, strain mad1, stronger effect = lower value 0.999 | locus YGL167C, strain pmr1, stronger effect = lower value 0.976 | locus YGL173C, strain kem1, stronger effect = lower value 0.989 | locus YGL227W, strain vid30, stronger effect = lower value 0.977 | locus YGL240W, strain doc1, stronger effect = lower value 0.986 | locus YGL248W, strain PDE1, stronger effect = lower value 0.997 | locus YGL253W, strain hxk2, stronger effect = lower value 0.981 | locus YGR078C, strain PAC10, stronger effect = lower value 0.993 and 1.01 | locus YGR135W, strain pre9, stronger effect = lower value 0.989 | locus YGR229C, strain SMI1, stronger effect = lower value 1.01 | locus YGR252W, strain gcn5, stronger effect = lower value 1.16 | locus YHR013C, strain ard1, stronger effect = lower value 0.943 | locus YHR027C, strain rpn1, stronger effect = lower value 0.986 | locus YHR030C, strain SLT2, stronger effect = lower value 0.99 and 0.988 | locus YHR079C, strain IRE1 (second series), stronger effect = lower value 0.977 | locus YHR079C, strain IRE1, stronger effect = lower value 0.977 | locus YHR094C, strain hxt1, stronger effect = lower value 0.977 | locus YHR129C, strain ARP1, stronger effect = lower value 1 | locus YHR142W, strain chs7, stronger effect = lower value 0.997 | locus YHR200W, strain rpn10, stronger effect = lower value 0.978 | locus YIL066C, strain RNR3, stronger effect = lower value 0.999 | locus YIR030C, strain dcg1, stronger effect = lower value 0.991 | locus YJL092W, strain hpr5, stronger effect = lower value 0.979 | locus YJL095W, strain BCK1 (second series), stronger effect = lower value 0.984 | locus YJL095W, strain BCK1, stronger effect = lower value 1.01 and 0.997 | locus YJL115W, strain asf1, stronger effect = lower value 0.975 | locus YJL129C, strain trk1, stronger effect = lower value 0.997 | locus YJL134W, strain LCB3, stronger effect = lower value 0.984 | locus YJL154C, strain vps35, stronger effect = lower value 0.98 | locus YJL164C, strain tpk1, stronger effect = lower value 1 | locus YJL166W, strain qcr8, stronger effect = lower value 1.01 | locus YJL168C, strain set2, stronger effect = lower value 0.983 | locus YJL187C, strain SWE1 (second series), stronger effect = lower value 0.987 | locus YJL187C, strain SWE1, stronger effect = lower value 0.985 | locus YJR043C, strain POL32, stronger effect = lower value 1 | locus YJR066W, strain TOR1, stronger effect = lower value 0.94
